Measurements taken from PubChem BioAssay (Tox21).
Results filed as inconclusive are left out. Values without a mark were called inactive. Calls of active or inactive are those of the source. Calls come from the whole dose curve; as a rule, active = well fitted activation curve with a large enough effect in the signal ratio in the repeat runs (not every such curve was filed as active); inconclusive = weak or mixed curves, or effect the other way; inactive = flat fitted curve, though single readings scatter; the % refers to the signal ratio.

Assay: qHTS assay to identify small molecule agonists of the endoplasmic reticulum stress response signaling pathway (AID 1159516)
Details: ESRE-bla HeLa, ER stress beta-lactamase reporter, 5 h; series mostly up to 61 µM; activation: at the top concentration
Text: National Center for Advancing Translational Sciences [NCATS]
NIH Chemical Genomics Center [NCGC]
U.S. Environmental Protection Agency [EPA]
National Institutes of Environmental Health Sciences [NIEHS]
National Toxicology Program [NTP]
U.S. Food and Drug Administration [FDA]
Endoplasmic Reticulum (ER) plays an important role in cellular signaling, protein folding/maturation, stress response, lipid biosynthesis, calcium storage and release etc. Under stress conditions, proteins in ER misfold or unfold, and leading to the expression of ER stress responsive genes. ER stress has been associated with a variety of pathophysiological conditions such as cancer, inflammation, neurodegenerative diseases, diabetes, ischemic heart disease etc. To identify the compounds that induce ER stress response, an ER stress reporter cell line, CellSensor ESRE-bla HeLa (Life Technologies, Carlsbad, CA) containing a beta-lactamase reporter gene under control of the Endoplasmic reticulum Stress Response Element (ESRE) was used to screen Tox21 10K compound library.
Tox21 Assay Protocol Summary:
ESRE-bla HeLa cells were dispensed at 1,500 cells/6 uL of assay medium per well into black wall/clear-bottom 1536-well plates using a Multidrop Combi (ThermoFisher Scientific, Waltham, MA) dispenser. After the assay plates were incubated at 37 C and 5% CO2 for an overnight, 23 nL of compounds dissolved in DMSO, positive controls or DMSO only was transferred to the assay plate by a Pintool station (Kalypsys, San Diego, CA). The assay plates were incubated at 37 C and 5% CO2 for 5 hr. One uL of LiveBLAzer B/G FRET substrate (Life Technologies) was added using a Flying Reagent Dispenser (Aurora Discovery, San Diego, CA) and the plates were incubated at room temperature for 2 hr. Fluorescence intensity (405 nm excitation, 460 nm and 530 nm emissions) was measured using an Envision plate reader (PerkinElmer, Shelton, CT).
% is set by controls: 0 for no effect and ±100 for the full control effect; potency is the fitted concentration of half-maximal effect.

Compound | activation | Potency
O=C1Nc2cc(Cl)ccc2Oc2ccccc21 | 4.32% | 
CCCCCCCCCCCCCCCCCBr | -0.334% [at 28.5 µM] | 
c1ccc(-c2nc[nH]c2-c2ccccc2)cc1 | -3.35% | 
Cc1ccc(C)o1 | -3.74% [at 78.8 µM] | 
CCCCCCCC/C=C\CCCCCCCC(N)=O | -0.79% | 
O=C1[C@H](CC[C@H](O)c2ccc(F)cc2)[C@@H](c2ccc(O)cc2)N1c1ccc(F)cc1 | -2.87% | 
Nc1nc(CC(=O)O)cs1 | -14.7% [at 78.8 µM] | 
CC1CCc2cc(F)cc3c(=O)c(C(=O)O)cn1c23 (stereo not given) | -1.42% | 
CCCc1ccccc1 | -2.83% | 
CCCCC(CC)COCCCN (stereo not given) | 2.35% | 
Cc1c(Cn2ccnc2)c2ccccc2n1CCC(=O)O | 2.99% | 
Cc1cccc(C(C)(C)C)c1O | -1.29% | 
ClC(Cl)(Cl)c1ccc(C(Cl)(Cl)Cl)cc1 | -2.61% | 
O=C(O)COC(=O)Cc1ccccc1Nc1c(Cl)cccc1Cl | -0.124% | 
Cc1cccc(Oc2ccccc2)c1 | -0.313% | 
O=C(NN1CCCC1)NS(=O)(=O)c1ccc(Cl)cc1 | 1.46% | 
Cc1occc1S | -5.85% | 
CCN1CCC[C@H]1CNC(=O)c1c(OC)ccc(Br)c1OC | 1.69% | 
CC(C)=CCCC(C)CC=O (stereo not given) | -0.505% | 
CC(=O)[C@@]1(O)CC[C@H]2[C@@H]3C[C@H](C)C4=CC(=O)CC[C@]4(C)[C@H]3CC[C@@]21C | -3.79% | 

Compound | activation | Potency
CC(=O)OCCc1ccccc1 | -0.252% | 
CC(C(=O)O)c1ccc(-c2ccccc2)c(F)c1 (stereo not given) | -2.65% | 
CC(C)(C)C1CCCCC1O (stereo not given) | 0.564% | 
CCN(CC)CCc1nc(-c2ccccc2)no1 | -0.372% | 
CC(C)CC=O | 0.587% | 
CC[C@]12CCCN3CCc4c(n(c5ccccc45)C(=O)C1)[C@@H]32 | -0.604% | 
CCN(CC)C(C)CN1c2ccccc2Sc2ccccc21 (stereo not given) | -0.733% | 
SC1CCCC1 | -4.22% | 
CC(=O)OC/C=C/c1ccccc1 | 0.105% | 
Cc1cc(CC(=O)O)c(C)n1-c1ccc(Cl)cc1 | -0.959% | 
C=C(C)C(=O)OCCOc1ccccc1 | 0.375% | 
CN1CCC[C@@H]1c1cccnc1 | -4.74% | 
CCc1nn(C2CCCCC2)c2cc(C3(C#N)CCC(C(=O)O)CC3)ccc12 (stereo not given) |  | 1.55 µM (active)
CC(C)(Oc1ccc(Cl)cc1)C(=O)OCCCOC(=O)C(C)(C)Oc1ccc(Cl)cc1 | 1.89% | 
C#CCOC(=O)[C@@H](C)Oc1ccc(Oc2ncc(Cl)cc2F)cc1 | 2.94% | 
CN(C)C/C=C(/c1ccc(Br)cc1)c1cccnc1 | 1.74% | 
CC(=O)CC(=O)c1ccccc1 | -3.02% [at 78.8 µM] | 
OC(CCN1CCCCC1)(c1ccccc1)C1CCCCC1 (stereo not given) | -0.628% | 
Cc1ccc(C(N)=O)cc1N | 1.58% | 
CC1(C)[C@H]2CC[C@]1(C)[C@H](O)C2 | -0.0276% | 
